# Laboratory results from the supplement of paper PMC8728848.
# The sample as a whole holds a higher share of the strongest signals than the screen did.
# B1: Als3-N (Candida albicans) (protein)
# chain: KTITGVFNSFNSLTWSNAATYNYKGPGTPTWNAVLGWSLDGTSASPGDTFTLNMPCVFKFTTSQTSVDLTAHGVKYATCQFQAGEEFMTFSTLTCTVSNTLTPSIKALGTVTLPLAFNVGGTGSSVDLEDSKCFTAGTNTVTFNDGGKKISINVDFERSNVDPKGYLTDSRVIPSLNKVSTLFVAPQCANGYTSGTMGFANTYGDVQIDCSNIHVGITKGLNDWNYPVSSESFSYTKTCSSNGIFITYKNVPAGYRPFVDAYISATDVNSYTLSYANEYTCAGGYWQRAPFTLRWTGYRNSDAGSNGIVIVATTRTVTDSTTAVTTLPFDPNRDKTKTIEILKPIPTTTITTSYVGVTTSYLTKTAPIGETATVIVDIPYHTTTTVTSKWTGTITSTTTHTNPTDSIDTVIVQVP
# How the values were obtained:
# Assay in all cases: glycan array binding signal (z-score within array); higher = stronger binding
# Conditions in all cases: glycan notation: IUPAC condensed, linker removed
# Fuc(a1-2)Gal = molecular target: Fuc(a1-2)Gal
# How it was run: (§1)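 Glycan array binding is given as a within-array Z-score, which can be read as non-binding when negative. The arrays, 3228 of them, came from the Consortium for Functional Glycomics database and were retained only where the protein sequence was available. Z-scores were averaged across arrays of the same protein sequence at different concentrations or buffers and across linkers.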
# Fuc(a1-2)Gal(b1-3)GlcNAc = molecular target: Fuc(a1-2)Gal(b1-3)GlcNAc
# How it was run: as §1
# [1] = molecular target: Fuc(a1-2)Gal(b1-3)GlcNAc(b1-3)[Gal(b1-4)GlcNAc(b1-6)]Gal(b1-4)Glc
# How it was run: as §1
# [2] = molecular target: Fuc(a1-2)Gal(b1-3)[Fuc(a1-4)]GlcNAc
# How it was run: as §1
# [3] = molecular target: Fuc(a1-2)Gal(b1-4)Fuc(a1-3)]GlcNAc(b1-2)Man(a1-3)[Fuc(a1-2)Gal(b1-4)[Fuc(a1-3)]GlcNAc(b1-2)Man(a1-6)]Man(b1-4)GlcNAc(b1-4)GlcNAc
# How it was run: as §1
# [4] = molecular target: Fuc(a1-2)Gal(b1-4)GlcNAc6S
# How it was run: as §1
# [5] = molecular target: Fuc(a1-2)[Gal(a1-3)]Gal(b1-4)GlcNAc(b1-6)GalNAc
# How it was run: as §1
# [6] = molecular target: Fuc(a1-2)[GalNAc(a1-3)]Gal(b1-3)GalNAc(b1-3)Gal(a1-4)Gal(b1-4)Glc
# How it was run: as §1
# [7] = molecular target: Fuc(a1-2)[GalNAc(a1-3)]Gal(b1-3)GlcNAc(b1-6)GalNAc
# How it was run: as §1
# [8] = molecular target: Gal(a1-3)[Gal(a1-4)]Gal(b1-4)GlcNAc
# How it was run: as §1
# [9] = molecular target: Gal(b1-3)GlcNAc(a1-3)Gal(b1-4)GlcNAc
# How it was run: as §1
# Gal(b1-3)GlcNAc(b1-2)Man = molecular target: Gal(b1-3)GlcNAc(b1-2)Man
# How it was run: as §1
# [10] = molecular target: Gal(b1-3)[Fuc(a1-4)]GlcNAc(b1-2)Man
# How it was run: as §1
# [11] = molecular target: Gal(b1-3)[Fuc(a1-4)]GlcNAc(b1-3)Gal(b1-3)[Fuc(a1-4)]GlcNAc
# How it was run: as §1
# [12] = molecular target: Gal(b1-3)[Neu5Ac(b2-6)]GalNAc
# How it was run: as §1
# Gal(b1-4)GlcNAc = molecular target: Gal(b1-4)GlcNAc
# How it was run: as §1
# [13] = molecular target: Gal(b1-4)GlcNAc(b1-2)[Gal(b1-4)GlcNAc(b1-4)]Man(a1-3)[GlcNAc(b1-4)][Gal(b1-4)GlcNAc(b1-2)Man(a1-6)]Man(b1-4)GlcNAc(b1-4)GlcNAc
# How it was run: as §1
# [14] = molecular target: Gal(b1-4)GlcNAc(b1-3)Gal(b1-4)GlcNAc(b1-2)Man(a1-3)[Gal(b1-4)GlcNAc(b1-3)Gal(b1-4)GlcNAc(b1-2)Man(a1-6)]Man(b1-4)GlcNAc(b1-4)GlcNAc
# How it was run: as §1
# [15] = molecular target: Gal(b1-4)GlcNAc(b1-3)Gal(b1-4)GlcNAc(b1-3)Gal(b1-4)GlcNAc(b1-2)Man(a1-3)[Gal(b1-4)GlcNAc(b1-3)Gal(b1-4)GlcNAc(b1-3)Gal(b1-4)GlcNAc(b1-2)Man(a1-6)]Man(b1-4)GlcNAc(b1-4)GlcNAc
# How it was run: as §1
# [16] = molecular target: GalNAc(b1-4)GlcNAc(b1-2)Man
# How it was run: as §1
# Glc(a1-6)Glc(a1-6)Glc = molecular target: Glc(a1-6)Glc(a1-6)Glc
# How it was run: as §1
# [17] = molecular target: GlcNAc(a1-4)Gal(b1-4)GalNAc
# How it was run: as §1
# [18] = molecular target: GlcNAc(a1-4)Gal(b1-4)GlcNAc(b1-3)Gal(b1-4)GlcNAc
# How it was run: as §1
# [19] = molecular target: GlcNAc(a1-6)Gal(b1-4)GlcNAc
# How it was run: as §1
# [20] = molecular target: GlcNAc(b1-3)Gal(b1-4)GlcNAc(b1-3)Gal(b1-4)GlcNAc(b1-2)Man(a1-3)[GlcNAc(b1-3)Gal(b1-4)GlcNAc(b1-3)Gal(b1-4)GlcNAc(b1-2)Man(a1-6)]Man(b1-4)GlcNAc(b1-4)GlcNAc
# How it was run: as §1
# [21] = molecular target: GlcNAc(b1-3)Gal(b1-4)GlcNAc(b1-3)Gal(b1-4)GlcNAc(b1-2)[GlcNAc(b1-3)Gal(b1-4)GlcNAc(b1-3)Gal(b1-4)GlcNAc(b1-6)]Man(a1-6)[GlcNAc(b1-3)Gal(b1-4)GlcNAc(b1-3)Gal(b1-4)GlcNAc(b1-2)Man(a1-3)]Man(b1-4)GlcNAc(b1-4)[Fuc(a1-6)]GlcNAc
# How it was run: as §1
# [22] = molecular target: GlcNAc(b1-3)Gal(b1-4)GlcNAc(b1-3)Gal(b1-4)GlcNAc(b1-3)Gal(b1-4)GlcNAc(b1-2)[GlcNAc(b1-3)Gal(b1-4)GlcNAc(b1-3)Gal(b1-4)GlcNAc(b1-3)Gal(b1-4)GlcNAc(b1-6)]Man(a1-6)[GlcNAc(b1-3)Gal(b1-4)GlcNAc(b1-3)Gal(b1-4)GlcNAc(b1-3)Gal(b1-4)GlcNAc(b1-2)Man(a1-3)]Man(b1-4)GlcNAc(b1-4)[Fuc(a1-6)]GlcNAc
# How it was run: as §1
# [23] = molecular target: GlcNAc(b1-4)GlcNAc(b1-4)GlcNAc
# How it was run: as §1
# [24] = molecular target: GlcNAc6S(b1-3)Gal(b1-4)GlcNAc
# How it was run: as §1
# [25] = molecular target: Man(a1-2)Man(a1-2)Man(a1-6)[Man(a1-3)]Man
# How it was run: as §1
# Man(a1-2)Man(a1-3)Man = molecular target: Man(a1-2)Man(a1-3)Man
# How it was run: as §1
# [26] = molecular target: Man(a1-2)Man(a1-6)[Man(a1-3)]Man(a1-6)[Man(a1-2)Man(a1-2)Man(a1-3)]Man
# How it was run: as §1
# [27] = molecular target: Neu5Ac(a2-3)Gal(b1-3)GlcNAc(b1-2)Man
# How it was run: as §1
# [28] = molecular target: Neu5Ac(a2-3)Gal(b1-3)GlcNAc(b1-2)Man(a1-3)[GlcNAc(b1-4)][Neu5Ac(a2-3)Gal(b1-3)GlcNAc(b1-2)Man(a1-6)]Man(b1-4)GlcNAc(b1-4)GlcNAc
# How it was run: as §1
# [29] = molecular target: Neu5Ac(a2-3)Gal(b1-3)[Neu5Ac(a2-6)]GlcNAc(b1-3)[Fuc(a1-3)[Gal(b1-4)]GlcNAc(b1-6)]Gal(b1-4)Glc
# How it was run: as §1
# [30] = molecular target: Neu5Ac(a2-3)Gal(b1-4)GlcNAc(b1-2)Man(a1-3)[GlcNAc(b1-4)][Neu5Ac(a2-3)Gal(b1-4)GlcNAc(b1-2)Man(a1-6)]Man(b1-4)GlcNAc(b1-4)GlcNAc
# How it was run: as §1
# [31] = molecular target: Neu5Ac(a2-3)Gal(b1-4)GlcNAc(b1-3)Gal(b1-4)GlcNAc(b1-3)Gal(b1-4)GlcNAc(b1-2)Man(a1-3)[Neu5Ac(a2-3)Gal(b1-4)GlcNAc(b1-3)Gal(b1-4)GlcNAc(b1-3)Gal(b1-4)GlcNAc(b1-2)Man(a1-6)]GalNAc
# How it was run: as §1
# [32] = molecular target: Neu5Ac(a2-3)Gal(b1-4)GlcNAc(b1-3)Gal(b1-4)GlcNAc(b1-6)[Gal(b1-3)]GalNAc
# How it was run: as §1
# [33] = molecular target: Neu5Ac(a2-3)Gal(b1-4)GlcNAc(b1-6)GalNAc
# How it was run: as §1
# [34] = molecular target: Neu5Ac(a2-3)Gal(b1-4)GlcNAc(b1-6)[Gal(b1-3)]GalNAc
# How it was run: as §1
# [35] = molecular target: Neu5Ac(a2-3)[GalNAc(b1-4)]Gal(b1-4)GlcNAc
# How it was run: as §1
# [36] = molecular target: Neu5Ac(a2-3)[Neu5Ac(a2-6)]GalNAc
# How it was run: as §1
# Neu5Ac(a2-6)Gal(b1-4)Glc = molecular target: Neu5Ac(a2-6)Gal(b1-4)Glc
# How it was run: as §1
# [37] = molecular target: Neu5Ac(a2-6)Gal(b1-4)GlcNAc(b1-2)Man(a1-3)[Neu5Ac(a2-6)Gal(b1-4)GlcNAc(b1-2)Man(a1-6)]Man(b1-4)GlcNAc(b1-4)[Fuc(a1-6)]GlcNAc
# How it was run: as §1
# [38] = molecular target: Neu5Ac(a2-6)Gal(b1-4)GlcNAc(b1-2)Man(a1-6)[Man(a1-3)]Man(b1-4)GlcNAc(b1-4)GlcNAc
# How it was run: as §1
# [39] = molecular target: Neu5Ac(a2-6)Gal(b1-4)GlcNAc(b1-2)[Neu5Ac(a2-6)Gal(b1-4)GlcNAc(b1-4)]Man(a1-3)[GlcNAc(b1-4)][Neu5Ac(a2-6)Gal(b1-4)GlcNAc(b1-2)[Neu5Ac(a2-6)Gal(b1-4)GlcNAc(b1-6)]Man(a1-6)]Man(b1-4)GlcNAc(b1-4)GlcNAc
# How it was run: as §1
# [40] = molecular target: Neu5Ac(a2-6)Gal(b1-4)GlcNAc(b1-3)Gal(b1-3)GlcNAc
# How it was run: as §1
# [41] = molecular target: Neu5Ac(a2-6)Gal(b1-4)GlcNAc(b1-3)Gal(b1-4)GlcNAc(b1-3)Gal(b1-4)GlcNAc(b1-2)Man(a1-3)[Neu5Ac(a2-6)Gal(b1-4)GlcNAc(b1-3)Gal(b1-4)GlcNAc(b1-3)Gal(b1-4)GlcNAc(b1-2)Man(a1-6)]GalNAc
# How it was run: as §1
# [42] = molecular target: Neu5Gc(a2-3)Gal(b1-3)[Fuc(a1-4)]GlcNAc
# How it was run: as §1
binder,measurement,setting,value
B1,glycan array binding signal (z-score),Fuc(a1-2)Gal,-0.276
same,glycan array binding signal (z-score),Fuc(a1-2)Gal(b1-3)GlcNAc,-0.288
same,glycan array binding signal (z-score),[1],-0.291
same,glycan array binding signal (z-score),[2],-0.271
same,glycan array binding signal (z-score),[3],2.75
same,glycan array binding signal (z-score),[4],-0.257
same,glycan array binding signal (z-score),[5],-0.082
same,glycan array binding signal (z-score),[6],-0.14
same,glycan array binding signal (z-score),[7],-0.223
same,glycan array binding signal (z-score),[8],-0.221
same,glycan array binding signal (z-score),[9],2.03
same,glycan array binding signal (z-score),Gal(b1-3)GlcNAc(b1-2)Man,0.065
same,glycan array binding signal (z-score),[10],0.115
same,glycan array binding signal (z-score),[11],2.42
same,glycan array binding signal (z-score),[12],0.915
same,glycan array binding signal (z-score),Gal(b1-4)GlcNAc,-0.168
same,glycan array binding signal (z-score),[13],-0.288
same,glycan array binding signal (z-score),[14],8.26
same,glycan array binding signal (z-score),[15],3.26
same,glycan array binding signal (z-score),[16],0.231
same,glycan array binding signal (z-score),Glc(a1-6)Glc(a1-6)Glc,-0.244
same,glycan array binding signal (z-score),[17],-0.081
same,glycan array binding signal (z-score),[18],-0.232
same,glycan array binding signal (z-score),[19],-0.233
same,glycan array binding signal (z-score),[20],3.11
same,glycan array binding signal (z-score),[21],2.36
same,glycan array binding signal (z-score),[22],3.08
same,glycan array binding signal (z-score),[23],-0.099
same,glycan array binding signal (z-score),[24],-0.1
same,glycan array binding signal (z-score),[25],-0.257
same,glycan array binding signal (z-score),Man(a1-2)Man(a1-3)Man,-0.226
same,glycan array binding signal (z-score),[26],-0.361
same,glycan array binding signal (z-score),[27],-0.29
same,glycan array binding signal (z-score),[28],-0.11
same,glycan array binding signal (z-score),[29],-0.237
same,glycan array binding signal (z-score),[30],-0.08
same,glycan array binding signal (z-score),[31],4.72
same,glycan array binding signal (z-score),[32],0.08
same,glycan array binding signal (z-score),[33],-0.202
same,glycan array binding signal (z-score),[34],-0.233
same,glycan array binding signal (z-score),[35],2.21
same,glycan array binding signal (z-score),[36],-0.049
same,glycan array binding signal (z-score),Neu5Ac(a2-6)Gal(b1-4)Glc,-0.187
same,glycan array binding signal (z-score),[37],-0.102
same,glycan array binding signal (z-score),[38],-0.309
same,glycan array binding signal (z-score),[39],-0.151
same,glycan array binding signal (z-score),[40],-0.283
same,glycan array binding signal (z-score),[41],2.56
same,glycan array binding signal (z-score),[42],-0.341
